Screening results as filed in PubChem.
SARS PLpro yeast = SARS-CoV PLP inhibition in yeast; S. cerevisiae expressing SARS-CoV PLpro, growth rescue; Potency, µM (titrated, usually from 32.9 µM), inactives show at the highest dose activity, positive = growth rescue, hits mostly activators; hit rate 0.19% among 330,000; further: 0% is about no effect; nearly all actives have a fitted effect of over 55% in size
Pf growth 96h = P. falciparum growth inhibition at 96 hours. P. falciparum luciferase reporter growth, 96 h. Potency, µM (top dose mostly 28.7 µM), without a hit: top-dose activity change, negative = inhibition, hits mostly inhibitors. hit rate 6.9% among 320,000; active means well fitted inhibition curve with a large enough effect; inconclusive means small, poorly fitted or top-dose-only effect, or another doubt; inactive means no such curve, though single readings can be large or run the other way; further: on the % scale 0 is the no-effect control and ±100 the full control effect
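96 h incubation, 37 C, 5% CO2, of luciferase-reporter P. falciparum-infected RBCs (2% hematocrit, 0.05% parasitemia final) with test compounds; endpoint luminescence.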
Pf growth 48h = inhibits P. falciparum growth in the first generation, 48 h | hit rate 5.9% among 310,000 | AID 504832 | Potency, µM (series often up to 28.7 µM), without a hit: at the highest dose activity change, negative = inhibition, hits mostly inhibitors | P. falciparum luciferase growth in erythrocytes, 48 h; active means well fitted inhibition curve with a large enough effect; inconclusive means small, poorly fitted or top-dose-only effect, or another doubt; inactive means no such curve, though single readings can be large or run the other way; further: on the % scale 0 is the no-effect control and ±100 the full control effect
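A one-generation exposure of luciferase-tagged malaria parasites in RPMI 1640/Albumax erythrocyte culture, 37 C and 5% CO2. Inhibition is inferred from decreased luminescence after adding detection reagent.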
NS1 function inh = influenza NS1 inhibition; Potency, µM (doses to about 46.1 µM), without a hit: at the highest dose activity, positive = more growth; hit rate 0.4% among 270,000; further: actives are rising curves; nearly all actives have a fitted effect of over 50% in size
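Compounds were scored for reversing the slow growth caused by influenza A NS1 in S. cerevisiae, measured by optical density at 600 nm. Assay medium contained 2% galactose at pH 6.0; NS1-free yeast of the same strain were the positive control.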
RE007 growth inh = less growth of the S. pombe RE007 Vpr strain | S. pombe RE007 Vpr strain, BacTiter-Glo ATP luminescence, 24 h | AID 651644 | Potency, µM (doses to about 92.2 µM), without a hit: at the highest dose activity change, negative = less growth, usual class: inhibitors | hit rate 0.21% among 360,000; active means well fitted falling curve with a large enough effect; inconclusive means small, poorly fitted or top-dose-only effect; inactive means no such curve, though single readings can be large or run the other way; further: on the % scale 0 is the no-effect control and ±100 the full control effect; nearly all actives have a fitted effect of over 50% in size
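Fission yeast RE007 carrying one integrated HIV-1 vpr copy, seeded at OD 0.01 in PMG+AL medium with 23 nL pinned compound. Grown 24 h at 30 degrees; viability read by BacTiter-Glo luminescence after 5 min.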
Active calls of the source: *; ? = inconclusive; nt = not tested or not shown; [ ] = another dose, or the depositor's remark. Rows were chosen to be rich in hits. Some 9.5% of all compounds tested hit in one or more screens of this group. Unless noted, the call rests on the fitted dose curve. Potency means the concentration at half of the fitted maximal effect.

SMILES	SARS PLpro yeast	Pf growth 96h	Pf growth 48h	NS1 function inh	RE007 growth inh
CCC(C)NC(=O)Nc1ccc(Br)cc1 (stereo unspecified)	0%	?	14%[5.75 µM]	nt	-18%
O=C(Cn1nnc2ccccc2c1=O)NC1CCCc2ccccc21 (stereo unspecified)	3%	10µM*	8%	-5%	6%
CS(=O)(=O)N(CC(=O)Nc1ccccc1Br)Cc1ccccc1	-2%	-14%	-8%	3%	0%
Cn1c(=O)c2c(nc(NCCO)n2CCc2ccccc2)n(C)c1=O	0%	10µM*	7%	-20%	-11%
CCn1ncc([C@@H]2C[C@H]3CN(Cc4cccc(Cl)c4)C(=O)[C@]34CCCN24)c1C	0%	22%	?	3%	-21%
Cc1ccc(Nc2nc(Nc3ccc(C)cc3)nc(SC3=NCCS3)n2)cc1	28%	13µM*	nt	25%	-17%
Cc1ccc(-c2csc(N3CCN(c4ccc5nc(-c6ccncc6)n(CCN6CCCCC6)c5c4)CC3)n2)cc1	-9%	?	1.5µM*	8%	-9%
CCOc1ccccc1C(=O)NCC(=O)N(C)Cc1ccccc1C	1%	13µM*	10µM*	-14%	9%
Cc1ccc(C(=O)Oc2ccc(Cl)c3cccnc23)cc1[N+](=O)[O-]	-20%	?	13µM*	-54%	-9%
COc1cc2c(cc1OC)C(c1cccs1)N(C(=O)c1cccc(S(=O)(=O)N(C)C)c1)CC2 (stereo unspecified)	1%	?	?	-2%	-1%
Cc1cccc(-n2c(N)cc(=O)nc2SCC(=O)Nc2ccccc2)c1	2%	-27%	nt	?	0%
O=C(CCl)c1ccc2c(c1)CCN2C(=O)C1CC1	21%	10µM*	-15%	-45%	nt
CC(=O)Nc1ccc2c(c1)Cc1ccc(Cl)cc1-2	nt	nt	nt	nt	-8%
Cc1ccc(-n2nnc(-c3ccnc4ccccc34)n2)cc1	-1%	95%	300%	-4%	-12%
Cc1ccc(NC(=O)CN2C(=O)NC(Cc3ccccc3)C2=O)c(Br)c1 (stereo unspecified)	-3%	-5%	-10%	3%	-5%
CSc1nc(N)c2c3c(sc2n1)CN(C)CC3	1%	4.7µM*	nt	3%	nt
Cc1ccc2scc(CN3CCCC3)c2c1	nt	nt	nt	nt	1%
O=C1CCC(=O)N1CO	nt	94%	59%	nt	nt
OCc1ccc2c(c1)c(-c1ccc3c(c1)OCCO3)c(-c1ccccc1)n2-c1ccccc1	-5%	4.7µM*	?	nt	5%
CC#CC(=O)N1CCCC(Cc2cccc(OC)c2)(C(=O)OCC)C1 (stereo unspecified)	3%	6.6µM*	?	-14%	1%
CC(=O)Oc1ccc2oc(/C=C/N(C)C)c([N+](=O)[O-])c2c1	10%	?	nt	4%	-15%[3.69 µM]
CSc1nc2ccccc2n1CC(=O)Nc1ccccc1	0%	115%	1%	12%	5%
O=C(Nc1ccccc1O)c1csc2c1CCCC2	-3%	30%	?	-11%	?
O=S(=O)(c1ccc(SCCOc2ccc(Cl)cc2)nc1)N1CCCC1	-1%	?	13µM*	nt	9%
CCOC(=O)[C@]12Cc3ccc(C)cc3[C@H]1N(C1CCCCC1)C(=O)c1ccccc12	nt	nt	nt	nt	-2%
SMILES	SARS PLpro yeast	Pf growth 96h	Pf growth 48h	NS1 function inh	RE007 growth inh
CN1CN(C)c2cccc3cccc1c23	2%	4.1µM*	?	19%	-27%
Nc1ccc([As](=O)(O)O)cc1	-2%	8.3µM*	15µM*	6%	9%
CC(=O)OC(/C(O)=C(\C#N)c1nc2ccccc2[nH]1)c1ccccc1 (stereo unspecified)	2%	9.3µM*	?	-3%	7%
Clc1ccc(Nc2ccc(-n3ccnc3)nn2)cc1Cl	-27%	1.9µM*	2.6µM*	-77%	44%
CCOc1ccccc1NC(=S)/C(=C(\[O-])c1ccc2c(c1)OCCO2)[n+]1ccc(CC)cc1	6%	2.3µM*	nt	7%	-9%
COC(=O)[C@H](CC(C)C)NC(=O)Cn1cnc2c(NCc3ccccc3)ncnc21	-1%	nt	nt	nt	6%[18.4 µM]
S=C(Nc1ccccc1)N1CCN(C(=S)Nc2ccccc2)CC1	4%	5.2µM*	0%	nt	nt
CC(=O)Nc1ccc2c(c1)Cc1cc(N3C(=O)C=CC3=O)ccc1-2	nt	nt	nt	nt	4.5µM*
COc1ccc(NC(=S)/N=C(\N)Nc2nc(C)c3ccccc3n2)cc1	26%	2.9µM*	?	?	12%
O=C(NCC1(c2ccccc2)CCCC1)C1(c2ccccc2)CCCC1	-70%	2.6µM*	?	-18%	26%
COc1ccc(-n2c(SCC(=O)N3CCOCC3)nc(O)cc2=O)cc1	0%	5.9µM*	13%	23%	2%
CCN(C(=O)Cc1ccccc1OC)c1nnc(-c2ccncc2)s1	-3%	?	?	-16%	4%
O=C(NC1CCCC1)C(c1ccncc1)N(Cc1ccccc1)C(=O)Cc1cccs1 (stereo unspecified)	13%	?	?	7%	-3%
Cc1onc(-c2ccccc2)c1C(=O)Nc1ccc(Br)cc1Cl	1%	2%	15µM*	3%	1%
O=C(O)CN1C(=O)/C(=C\c2cc(Br)ccc2OCc2ccc(Cl)cc2)SC1=S	1%	10µM*	19%	-2%	1%
COc1ccccc1OCC(=O)N1CCN(S(=O)(=O)c2ccc(Cl)cc2)CC1	1%	?	?	nt	-15%
O=C1CSC(=S)N1c1cccc(Br)c1	-3%	42%	-6%	0%	?
COc1ccc(NC(=O)CN(C)C(=O)CSc2nc3ccccc3s2)cc1	nt	0%	-6%	nt	-6%
CCCS(=O)(=O)NC(=O)C1(C)CCN(C(=O)c2ccccc2C(F)(F)F)C1 (stereo unspecified)	nt	nt	nt	nt	2%
CCCS(=O)(=O)NC(=O)C1(C)CCCN(C(=O)c2ccc(F)cc2Cl)C1 (stereo unspecified)	nt	nt	nt	nt	-2%
COc1ccc2c(c1)[C@H]1[C@H](CO2)[C@H](c2ccccc2)[C@]2(C)C(=O)Nc3cc(OC)c(OC)cc3C(=O)N12	-1%	?	9.3µM*	nt	-2%
O=C(/C=C/c1ccco1)N(Cc1cccc(F)c1)C1CCS(=O)(=O)C1 (stereo unspecified)	2%	?	-8%	12%	2%
O=C(NCc1ccncc1)C1CCN(S(=O)(=O)c2cccc(C(F)(F)F)c2)CC1	2%	?	-4%	18%	-13%
O=C(/C=C/c1ccc(Cl)c(Cl)c1)NCc1ccco1	-44%	1.9µM*	-27%	-37%	0%
